From PubChem BioAssay AID778 (Sanford-Burnham Center for Chemical Genomics, 2007)
The whole screen tested about 96,000 compounds, of which about 20,000 (21%) were called active.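 Rule for the calls: active = CYP2C19 inhibition above a set limit at 5 µM in the primary screen (cut at about 50% in these data); inactive = the rest.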 Not all results are given here.

Each compound was assayed against Cytochrome P450 2C19 (Homo sapiens) (UniProt P33261) (assay: blockers of cytochrome P450 2C19 activity – biochemical, luminescence, ADME assay, primary screen (AID 778;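 note: plate controls were negative control wells for no effect and 2.5 mM tranylcypromine positive control for full effect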)). Conditions: CYP2C19 Supersomes, luciferin-H EGE luminescence, 30 min; at 5 µM; hits give high values.
Sequence of Cytochrome P450 2C19 (Homo sapiens) (P33261 whole entry, looked up): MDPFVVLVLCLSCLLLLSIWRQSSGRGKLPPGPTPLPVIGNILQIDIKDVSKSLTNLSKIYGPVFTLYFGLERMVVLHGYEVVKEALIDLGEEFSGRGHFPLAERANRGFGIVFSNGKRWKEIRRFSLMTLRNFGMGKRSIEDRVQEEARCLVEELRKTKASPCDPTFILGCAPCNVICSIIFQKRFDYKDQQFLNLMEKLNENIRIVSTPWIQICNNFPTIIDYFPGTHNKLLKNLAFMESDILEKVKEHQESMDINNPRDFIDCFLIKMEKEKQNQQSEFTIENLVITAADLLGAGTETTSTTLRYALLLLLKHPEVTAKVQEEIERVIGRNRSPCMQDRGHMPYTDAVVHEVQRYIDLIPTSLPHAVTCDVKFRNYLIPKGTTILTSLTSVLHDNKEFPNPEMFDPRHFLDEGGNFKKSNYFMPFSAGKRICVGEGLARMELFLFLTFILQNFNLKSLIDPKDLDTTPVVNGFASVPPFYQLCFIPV
`c1cnn(-c2cc(N3CCOCC3)ncn2)c1` was tested, and the inhibition was 5.4% (inactive).
`Cc1ccc(C)c(N2C(=O)CS/C2=N\NC(=O)c2ccccc2Cl)c1` was tested, and the inhibition was 63.7% (active).
`O=[n+]1c2c(n([O-])c3cc(Br)ccc31)CCC2` was tested, and the inhibition was 21% (inactive).
With `Cc1ccc2nc(/C(C#N)=C\c3ccc(OC(=O)c4cccs4)cc3)[nH]c2c1` the inhibition was 50.9% (active).
In the case of `OC(c1ccccc1)c1nccn1Cc1ccccc1` (stereo not drawn), the inhibition is reported as 81.9% (active).
In the case of `Cc1ccc(-n2ncc3c(N4CCN(c5ccc(F)cc5)CC4)ncnc32)c(C)c1`, the inhibition is reported as -22.2% (inactive).
For `Cc1ccc(C(=O)OCC(=O)NCc2ccc3c(c2)OCO3)s1`, the inhibition was 64% (active).
In the case of `C=CCNC(=O)c1cc(-c2ccccc2O)on1`, the inhibition is reported as 45.7% (inactive).
With `COc1ccccc1N=C1SC(C)CN1C(=O)C1CCC1` (stereo not drawn) the inhibition was -1.1% (inactive).
`COc1ccc(-c2nn(-c3ccccc3)cc2C(=O)Nc2nc(CC(C)=O)ns2)cc1` was tested, and the inhibition was -1% (inactive).
With `Cc1ccc(C(=O)NCCNS(=O)(=O)c2ccccc2)cc1` the inhibition was 81.4% (active).
In the case of `COc1cccc(-c2nc(S(=O)(=O)c3ccccc3)c(N3CCOCC3)o2)c1`, the inhibition is reported as 27.7% (inactive).
With `CCc1ccccc1N(CC(=O)NCCSCc1ccco1)S(C)(=O)=O` the inhibition was 24% (inactive).
With `CCSc1nnc(NC(=O)Cc2ccccc2OC)s1` the inhibition was 36.5% (inactive).
With `N#Cc1nc(Cc2cccc3ccccc23)oc1NCc1ccc2c(c1)OCO2` the inhibition was 48.7% (inactive).
`CCCC(=O)Nc1c(O)c2ccccc2[nH]c1=O` was tested, and the inhibition was -8.7% (inactive).
With `CCc1nnc(NC(=O)CSc2nnc(-c3ccncc3)n2Cc2ccccc2)s1` the inhibition was 41.3% (inactive).
For `CC1(C)Cc2ccccc2-c2nc(CN3CCOCC3)[nH]c(=O)c21`, the inhibition was 9.2% (inactive).
For `S=c1[nH]nc(-c2ccco2)n1/N=C/c1ccc(Br)s1`, the inhibition was -11.6% (inactive).
In the case of `COc1cc(C(=O)Nc2nccs2)cc(OC)c1OC`, the inhibition is reported as 17.9% (inactive).
With `O=C(OCC(O)C(O)COC(=O)c1ccccc1)c1ccccc1` (stereo not drawn) the inhibition was 83.5% (active).
For `Cc1ccc(S(=O)(=O)NCC(=O)N2CCN(c3ccccn3)CC2)cc1`, the inhibition was -1.8% (inactive).
In the case of `C=CCn1c(COc2ccccc2)nnc1SCC(=O)NCC(=O)OCC`, the inhibition is reported as -8.4% (inactive).
With `CS(=O)(=O)c1ccc2nc(NC(=O)CN3CCCCCC3)sc2c1` the inhibition was -6% (inactive).
`Cc1cccc(-n2ncc3c(N4CCc5ccccc54)ncnc32)c1` was tested, and the inhibition was 6.2% (inactive).
For `CCCN(CCC)C(=O)C1c2ccccc2Oc2ccccc21`, the inhibition was 57.1% (active).
`O=C(c1ccc(CN2CCOCC2)cc1)N1CCN(c2ccccc2F)CC1` was tested, and the inhibition was 9.5% (inactive).
`O=C(Nc1ncc2c(n1)-c1ccccc1OC2)c1ccc(Cl)cc1` was tested, and the inhibition was 12.7% (inactive).
In the case of `O=C1CC(c2cccc(F)c2)C2=C(CCCC2=O)N1` (stereo not drawn), the inhibition is reported as 8.1% (inactive).
In the case of `Cc1cc(C(=O)COC(=O)CCCN2C(=O)c3ccccc3C2=O)c(C)n1C`, the inhibition is reported as -0.8% (inactive).
`CCOC(=O)Cc1c(C)nc2c(C#N)c(C)nn2c1C` was tested, and the inhibition was 12.9% (inactive).
For `CCOC(=O)CSc1nnc(NC(=O)c2cccc(S(=O)(=O)N3CCCCC3)c2)s1`, the inhibition was 7.4% (inactive).
`Cc1cc(SCC(=O)c2ccccc2)nc(SCC(=O)c2ccccc2)n1` was tested, and the inhibition was 53.4% (active).
In the case of `CCN(CC(=O)Nc1ccc2c(c1)OCCO2)Cc1cc(=O)oc2cc(C)c(C)cc12`, the inhibition is reported as 88.4% (active).
For `C/C(=N\NC(=O)c1ccccc1C)c1ccc(N2CCOCC2)cc1`, the inhibition was 3.2% (inactive).
With `Cc1cc(C)n2nc(C(=O)Oc3ccc4c(c3)OCO4)nc2n1` the inhibition was -10.7% (inactive).
In the case of `COC(=O)[C@H](Cc1ccccc1)NC(=O)N1CC(C)OC(C)C1` (stereo partly drawn), the inhibition is reported as 8.3% (inactive).
In the case of `O=C(Nc1ccc(S(=O)(=O)N2CCc3ccccc3C2)cc1)c1ccccc1`, the inhibition is reported as 0.3% (inactive).
`Cc1cc(N2CCCC2)n2nc(C)c(-c3ccccc3)c2n1` was tested, and the inhibition was -17.7% (inactive).
With `CCC(=O)OCc1c(C(F)(F)F)nn(C)c1Oc1cccc(C(F)(F)F)c1` the inhibition was 57.7% (active).
`COc1ccccc1CCNC(=O)c1cnccn1` was tested, and the inhibition was 22.6% (inactive).
For `CNC(=O)c1nnn(-c2ccccc2)c1C(=O)NC`, the inhibition was -4% (inactive).
For `CCOC(=O)N1CC=C2C(C#N)=C(N)C(C#N)(C#N)[C@H](c3cccs3)[C@H]2C1`, the inhibition was -4.5% (inactive).
`COc1ccccc1NC(=O)C1=C(C)Nc2ncnn2C1c1ccc(C)o1` (stereo not drawn) was tested, and the inhibition was 8.6% (inactive).
With `Oc1ccc(CNc2ccccc2O)cc1` the inhibition was 22% (inactive).
With `Cc1ccc(C(C(=O)NCc2ccco2)N(CC2CCCO2)C(=O)Cn2nnc3ccccc32)cc1` (stereo not drawn) the inhibition was 17.2% (inactive).
`C=C(C)C(=O)Nc1cccc(C(C)=O)c1` was tested, and the inhibition was -1.5% (inactive).
`CCNC(=S)Nc1cccc(Cl)c1C` was tested, and the inhibition was 48% (inactive).
With `O=C(NCc1ccccc1)C1C(=O)N(Cc2ccccc2)C(=O)C1C1(O)CCCC1` (stereo not drawn) the inhibition was 91.9% (active).
`COc1ccc(/C=C(/NC(=O)c2ccc(C)cc2)c2nc3ccccc3[nH]2)cc1OC` was tested, and the inhibition was 35.6% (inactive).
For `CCCC(=O)Nc1ccc2c(c1)nc1n2CCSC1`, the inhibition was -2.8% (inactive).
`Cc1nc(C)c(C(=O)Nc2ccc(C)c(F)c2)o1` was tested, and the inhibition was -9% (inactive).
In the case of `COc1cc(C2C(C#N)=C(C)NC3=C2C(=O)CC(C)(C)C3)ccc1O` (stereo not drawn), the inhibition is reported as 20.5% (inactive).
With `Cc1ccccc1OCc1nnc(SCC(=O)N2c3ccccc3Sc3ccc(Cl)cc32)o1` the inhibition was 12% (inactive).
In the case of `Cn1c(SCC(=O)c2cccs2)nnc1-c1ccco1`, the inhibition is reported as 42.3% (inactive).
With `COc1ccc(NC(=O)c2c(SC)nsc2SC)cc1` the inhibition was 7.1% (inactive).
With `O=C(Nc1ccon1)c1sc2ccccc2c1Cl` the inhibition was 1.4% (inactive).
With `CCOC(=O)c1cccc(NC(=O)CCc2c(C)nc3ncnn3c2C)c1` the inhibition was 2.3% (inactive).
With `COC(=O)c1ccc(NC(=O)c2ccco2)cc1` the inhibition was 53.1% (active).
With `COc1ccc(SCc2noc(C(=O)NCC3CCCO3)c2C(=O)O)cc1` (stereo not drawn) the inhibition was 11.5% (inactive).
For `FC(F)(F)c1cc(-c2ccco2)nc(NCc2ccc(Cl)cc2)n1`, the inhibition was 57% (active).
`CCSc1nnc(NC(=O)c2ccc(C)cc2)s1` was tested, and the inhibition was 25.5% (inactive).
For `COc1ccc(CNC(=O)CCn2cccc2)cc1`, the inhibition was 35% (inactive).
In the case of `C=CCSc1nc(Cc2ccc(Cl)cc2)nc2ccccc12`, the inhibition is reported as 0% (inactive).
In the case of `CN(C(=O)CC(NC(=O)c1ccccc1)(c1ccccc1)c1ccccc1)c1ccccc1`, the inhibition is reported as 36.4% (inactive).
With `Cc1ccccc1Nc1nnc(C)c(=O)[nH]1` the inhibition was 0.4% (inactive).
For `CCCc1ccc(-c2c(C)sc(NC(=O)c3ccnn3C)c2C#N)cc1`, the inhibition was 23.9% (inactive).
With `Cc1nn(C)c(Oc2ccccc2)c1CCNS(=O)(=O)c1ccc(F)cc1` the inhibition was 96.7% (active).
